Data as given in PubChem BioAssay (NCATS).
Records with an inconclusive call do not appear. The source made the active and inactive calls. Calls come from the whole dose curve; as a rule, active = well fitted curve in the direction sought with a large enough effect; inconclusive = small, poorly fitted or top-dose-only effect, or another doubt; inactive = no such curve, though single readings can be large; an effect the other way counts as inactive or inconclusive.

Assays:
[1] = target: Rap guanine nucleotide exchange factor 3 (Homo sapiens) (UniProt O95398); experiment: Confirmatory qHTS for antagonist of cAMP-regulated guanine nucleotide exchange factor 3 (EPAC1) (AID 1645880); note: nearly all actives have a fitted effect of over 55% in size; note: potency is the fitted concentration of half-maximal effect
Sequence of Rap guanine nucleotide exchange factor 3 (Homo sapiens) (O95398 whole entry, looked up): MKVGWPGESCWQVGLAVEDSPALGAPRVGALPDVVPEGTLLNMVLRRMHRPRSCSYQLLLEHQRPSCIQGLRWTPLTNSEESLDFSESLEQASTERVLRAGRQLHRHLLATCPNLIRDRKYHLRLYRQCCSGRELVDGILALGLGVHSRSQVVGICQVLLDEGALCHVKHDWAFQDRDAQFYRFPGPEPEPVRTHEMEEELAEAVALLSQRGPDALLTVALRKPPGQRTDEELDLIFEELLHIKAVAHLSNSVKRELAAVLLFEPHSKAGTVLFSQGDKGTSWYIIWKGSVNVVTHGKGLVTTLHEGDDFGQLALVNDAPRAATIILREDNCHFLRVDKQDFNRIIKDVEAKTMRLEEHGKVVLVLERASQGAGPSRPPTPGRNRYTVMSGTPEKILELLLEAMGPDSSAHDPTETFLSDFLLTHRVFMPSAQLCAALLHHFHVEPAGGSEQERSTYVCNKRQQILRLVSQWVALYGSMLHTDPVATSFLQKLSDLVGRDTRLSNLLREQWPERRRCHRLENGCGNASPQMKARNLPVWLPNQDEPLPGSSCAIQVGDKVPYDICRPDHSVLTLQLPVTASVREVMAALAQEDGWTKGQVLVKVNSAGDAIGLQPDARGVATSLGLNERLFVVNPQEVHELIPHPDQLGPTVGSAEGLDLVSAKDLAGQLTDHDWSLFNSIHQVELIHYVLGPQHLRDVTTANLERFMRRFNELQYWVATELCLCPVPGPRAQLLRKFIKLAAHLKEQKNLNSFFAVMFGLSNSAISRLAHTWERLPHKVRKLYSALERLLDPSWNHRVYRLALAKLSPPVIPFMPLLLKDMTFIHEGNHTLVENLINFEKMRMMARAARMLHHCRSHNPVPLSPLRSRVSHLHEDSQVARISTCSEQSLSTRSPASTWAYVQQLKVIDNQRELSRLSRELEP
In short: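 Nucleotide exchange uses 100 nM EPAC1, 250 nM RAP1B-BODIPY-GDP and 50 uM GDP, with compounds in a concentration-titration series. After 5 min at room temperature, fluorescence (480 nm ex/540 nm em) is read every 5 min for 30 min. Data are normalized to control ATA and DMSO.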

[2] = target: Rap guanine nucleotide exchange factor 3 (Homo sapiens) (UniProt O95398); experiment: Confirmatory qHTS for agonist of cAMP-regulated guanine nucleotide exchange factor 3 (EPAC1) (AID 1645881);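 note: EPAC1 catalysed release of BODIPY-GDP from Rap1B seen as fluorescence loss; 100% = effect of cAMP agonist control; nearly all actives have a fitted effect of over 75% in size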
[3] = target: Rap guanine nucleotide exchange factor 4 (Homo sapiens) (UniProt Q8WZA2); experiment: Confirmatory qHTS for agonist of cAMP-regulated guanine nucleotide exchange factor 4 (EPAC2) (AID 1645884);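 note: nucleotide exchange releases bodipy-GDP from Rap1 and this lowers its fluorescence; % is set by controls: 0 for no effect and ±100 for the full control effect; nearly all actives have a fitted effect of over 65% in size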
Sequence of Rap guanine nucleotide exchange factor 4 (Homo sapiens) (Q8WZA2 whole entry, looked up): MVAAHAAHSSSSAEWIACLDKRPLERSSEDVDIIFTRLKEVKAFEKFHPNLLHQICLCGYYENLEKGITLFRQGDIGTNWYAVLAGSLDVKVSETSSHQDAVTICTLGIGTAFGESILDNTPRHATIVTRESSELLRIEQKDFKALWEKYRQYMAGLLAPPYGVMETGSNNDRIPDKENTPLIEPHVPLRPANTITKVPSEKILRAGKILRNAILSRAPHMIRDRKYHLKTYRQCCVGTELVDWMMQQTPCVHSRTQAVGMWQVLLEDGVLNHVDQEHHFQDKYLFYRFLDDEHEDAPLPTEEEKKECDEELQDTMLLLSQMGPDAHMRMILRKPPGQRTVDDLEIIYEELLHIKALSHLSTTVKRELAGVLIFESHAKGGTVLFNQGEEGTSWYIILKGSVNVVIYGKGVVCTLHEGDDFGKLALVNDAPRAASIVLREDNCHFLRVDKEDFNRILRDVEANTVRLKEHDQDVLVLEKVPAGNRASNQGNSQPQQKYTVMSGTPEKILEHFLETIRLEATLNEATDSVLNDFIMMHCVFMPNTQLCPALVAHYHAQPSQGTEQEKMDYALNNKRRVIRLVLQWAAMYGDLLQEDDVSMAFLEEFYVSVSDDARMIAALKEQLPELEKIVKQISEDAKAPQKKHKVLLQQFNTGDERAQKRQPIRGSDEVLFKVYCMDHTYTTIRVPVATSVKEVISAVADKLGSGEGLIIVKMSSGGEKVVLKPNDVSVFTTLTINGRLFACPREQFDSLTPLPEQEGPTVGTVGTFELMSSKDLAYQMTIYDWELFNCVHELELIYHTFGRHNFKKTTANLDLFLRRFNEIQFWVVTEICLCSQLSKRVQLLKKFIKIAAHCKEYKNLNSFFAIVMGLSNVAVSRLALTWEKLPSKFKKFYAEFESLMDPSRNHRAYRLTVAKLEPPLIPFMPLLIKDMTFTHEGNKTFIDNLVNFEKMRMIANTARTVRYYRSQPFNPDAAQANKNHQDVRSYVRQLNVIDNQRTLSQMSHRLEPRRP

[4] = target: Rap guanine nucleotide exchange factor 4 (Homo sapiens) (UniProt Q8WZA2); experiment: Confirmatory qHTS for antagonist of cAMP-regulated guanine nucleotide exchange factor 4 (EPAC2) (AID 1645885); note: nearly all actives have a fitted effect of over 25% in size; note: potency is the fitted concentration of half-maximal effect; for activity change, negative = inhibition: % is set by controls: 0 for no effect and ±100 for the full control effect
[5] = target: Rap guanine nucleotide exchange factor 3 (Homo sapiens) (UniProt O95398); experiment: Counterscreen qHTS for antagonist of cAMP-regulated guanine nucleotide exchange factor 3 (EPAC1) (AID 1645888);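 note: fluorescence loss as bound BODIPY-GDP is released from Rap1B; % of control where 0% means no effect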
In short: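 Rap1B–BODIPY-GDP (250 nM) with 50 uM GDP; compounds pin-transferred to 9.74 nM–152 uM final (activator) or from 7.32 nM upwards (inhibitor). Fluorescence Ex/Em 480/540 nm read at 5 and 30 min, then after adding cAMP or buffer, at room temperature.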

Cn1nc(-c2ccccn2)nc2c(=O)n(C)c(=O)nc1-2
inactive: Potency [2] | Potency [3] | Potency [4] | Potency [5]
active: Potency [1] 1.69 µM

CC(C)c1ccc(C2NC(=O)c3c(sc4c3CCN(C)C4)N2)cc1 (stereo not given)
inactive: Potency [1] | Potency [2] | Potency [3] | Potency [4] | Potency [5]

CCSc1nc2ccccc2c(=O)n1C1CCOC(C)(C)C1 (stereo not given)
inactive: Potency [1] | Potency [2] | Potency [3] | Potency [4] | Potency [5]

C[C@@H]1CN([C@@H](C)CO)S(=O)(=O)c2ccc(Br)cc2O[C@H]1CN(C)Cc1ccccc1F
inactive: Potency [1] | Potency [2] | Potency [3] | Potency [4] | Potency [5]

Cc1ccc(NC(=O)Cn2nc(C)c3nn(-c4ccc(Cl)cc4)c(C)c3c2=O)cc1F
inactive: Potency [1] | Potency [2] | Potency [3] | Potency [4] | Potency [5]

Cc1c(Br)c(=O)oc2c(Br)c(O)c(O)cc12
inactive: Potency [2] | activation [3] 9.71% [at 17.1 µM, percent relative to cAMP agonist control] | Potency [4] | activity change, negative = inhibition [5] 21.7% [at 30.8 µM]
active: Potency [1] 3.16 µM

Clc1ccc(CSc2nnc(-c3ccncc3)s2)cc1
inactive: Potency [1] | Potency [2] | Potency [3] | Potency [4] | Potency [5]

O=C1C(Cl)=C(NC(=O)c2ccccc2)C(=O)C(Cl)=C1NC(=O)c1ccccc1
inactive: Potency [1] | Potency [2] | Potency [3] | Potency [4] | Potency [5]

O=C(c1ccccc1)N1CCN(CCc2ccccn2)CC1
inactive: Potency [1] | Potency [2] | Potency [3] | outcome [4] inactive [at 12.7 µM] | Potency [5]

O=C(Nc1ccccc1N1CCOCC1)c1cccc2c(Br)cccc12
inactive: Potency [1] | Potency [2] | Potency [3] | Potency [4] | Potency [5]

O=C(COC(=O)CNC(=O)c1ccc(Cl)cc1Cl)NCc1ccco1
inactive: Potency [1] | Potency [2] | activation [3] 5.36% [at 17.1 µM, percent relative to cAMP agonist control] | Potency [4] | activity change, negative = inhibition [5] 9.24% [at 30.8 µM]

Cc1ccccc1CNC(=O)CCC(=O)N1CCSc2ccccc21
inactive: Potency [1] | Potency [2] | Potency [3] | Potency [4] | Potency [5]

O=C(CCCc1ccccc1)NCc1cn2ccsc2n1
inactive: Potency [1] | Potency [2] | Potency [3] | Potency [4] | Potency [5]

CC1=Nc2ccccc2/C1=C/c1sc(=S)n(-c2cccc(C(=O)O)c2)c1O
active: Potency [1] 44.7 µM
inactive: Potency [2] | activation [3] 2.42% [at 17.1 µM, percent relative to cAMP agonist control] | Potency [4] | activity change, negative = inhibition [5] 11.8% [at 30.8 µM]

COc1cccc(CNC(=O)CCCn2nc(C)c3c(C)n(-c4ccc(C)cc4)nc3c2=O)c1OC
inactive: Potency [1] | Potency [2] | Potency [3] | Potency [4] | Potency [5]

Cc1cccc(CC2C(=O)Nc3ccccc32)c1 (stereo not given)
inactive: Potency [1] | Potency [2] | Potency [3] | Potency [4] | Potency [5]

COc1cc2cc(CNc3ccc(C)cc3)c(=O)n(CC(=O)Nc3ccc(F)cc3F)c2cc1OC
inactive: Potency [1] | Potency [2] | Potency [3] | Potency [4] | Potency [5]

CC(C)c1ccc(NS(=O)(=O)c2cn(C)c(=O)n(C)c2=O)cc1
inactive: Potency [1] | Potency [2] | Potency [3] | Potency [5]
active: Potency [4] 6.01 µM

COc1ccc(NC(=O)C2=NN(c3ccccc3)C(=O)CC2)cn1
inactive: Potency [1] | Potency [2] | Potency [3] | Potency [4] | Potency [5]

CCCC(=O)O[C@@H]1C[C@@H](C)N(C(=O)c2ccccc2)c2ccc(C)cc21
inactive: Potency [1] | Potency [2] | Potency [3] | Potency [4] | Potency [5]

CCOc1ccc2nc(NC(=O)CSc3nc(-c4ccccc4)c(C#N)c(=O)[nH]3)sc2c1
active: Potency [1] 56.2 µM
inactive: Potency [2] | activation [3] 2.22% [at 17.1 µM, percent relative to cAMP agonist control] | Potency [4] | activity change, negative = inhibition [5] -3.89% [at 30.8 µM]

COc1ccccc1C(CC(=O)N1CCCC1)c1ccc2c(c1)OCO2 (stereo not given)
inactive: Potency [1] | Potency [2] | activation [3] 2.08% [at 17.1 µM, percent relative to cAMP agonist control] | Potency [4] | activity change, negative = inhibition [5] -9.86% [at 30.8 µM]

O=S(=O)(NCc1ccco1)c1ccc(Cl)cc1Cl
inactive: Potency [1] | Potency [2] | activation [3] 3.78% [at 17.1 µM, percent relative to cAMP agonist control] | Potency [4] | activity change, negative = inhibition [5] -9.1% [at 30.8 µM]

COc1ccc(-c2n[nH]c3c2C(c2ccc(Cl)cc2Cl)NC3=O)cc1 (stereo not given)
inactive: Potency [1] | Potency [2] | Potency [3] | Potency [4] | Potency [5]

O=C(CN(c1ccc(Cl)c(C(F)(F)F)c1)S(=O)(=O)c1ccccc1)N1CCc2ccccc2C1
inactive: Potency [1] | Potency [2] | Potency [3] | Potency [4] | Potency [5]

CCOc1cccc(C(=O)N(Cc2ccc(F)cc2)Cc2ccco2)c1
inactive: Potency [1] | Potency [2] | Potency [3] | Potency [4] | Potency [5]

OC1(c2ccccc2)CC(c2ccccc2)c2ccccc2O1 (stereo not given)
inactive: Potency [1] | Potency [2] | activation [3] 1.28% [at 17.1 µM, percent relative to cAMP agonist control] | Potency [4] | activity change, negative = inhibition [5] -2.96% [at 30.8 µM]

CN(C(=O)c1cc(-c2ccccc2)on1)C1CCCCC1
inactive: Potency [1] | Potency [2] | activation [3] 6.82% [at 17.1 µM, percent relative to cAMP agonist control] | Potency [4] | activity change, negative = inhibition [5] 29.1% [at 30.8 µM]

COc1ccc2c(c1)cc(C(=O)N/N=C/c1c(O)c(C(=O)O)cc3ccccc13)n2C
active: Potency [1] 67.5 µM | Potency [4] 75.7 µM
inactive: Potency [2] | Potency [3] | Potency [5]

O=C1C=CC(=O)c2c(O)c(N3CCN(CCOCCO)CC3)c(Br)c(O)c21
inactive: Potency [2] | Potency [3] | Potency [4] | Potency [5]
active: Potency [1] 9.53 µM

CCOc1ccc(NC(=O)CN(C)C(=O)c2cc(C3CC3)nn2-c2ccccc2)cc1OCC
inactive: Potency [1] | Potency [2] | Potency [3] | Potency [4] | Potency [5]

O=C(Nc1cccc(Cl)c1)C1CCCN(C2=NS(=O)(=O)c3ccccc32)C1 (stereo not given)
inactive: Potency [1] | Potency [2] | Potency [3] | Potency [4] | Potency [5]

CC1(C)CC(=O)C=C(c2ccc(F)cc2OCc2ccccc2)C1
inactive: Potency [1] | Potency [2] | Potency [3] | Potency [4] | Potency [5]

Clc1ccccc1Cn1c(-c2cccs2)nc2ccccc21
inactive: Potency [1] | Potency [2] | Potency [3] | Potency [4] | Potency [5]

COc1ccccc1C(=O)NC(=O)COC(=O)C1CC1
inactive: Potency [1] | Potency [2] | Potency [3] | Potency [4] | Potency [5]
